Results filed as inconclusive are left out. The source made the active and inactive calls. Unless noted, calls follow the shape of the dose curve; as a rule, active = well fitted curve in the direction sought with a large enough effect; inconclusive = small, poorly fitted or top-dose-only effect, or another doubt; inactive = no such curve, though single readings can be large; an effect the other way counts as inactive or inconclusive.
Experiments:
UISO = assay: qHTS assay to identify novel small-molecules to repurpose for Merkel cell carcinoma treatment (AID 1296009); conditions: MCC and control cell lines, CellTiter-Glo viability, 72 h; series mostly up to 46 µM; also: % is scaled to controls: 0 for no effect and ±100 for the full control effect; nearly all actives have a fitted effect of over 60% in size
Method in brief: (§1)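 Cells were treated for 72 hr at 37 degree celsius with compounds in 8- or 11-point dose response. Viability was read by CellTiter-Glo luminescence, normalized to no-cell (cytotoxicity) and DMSO controls.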

WaGa = assay: as above; conditions: MCC and control cell lines, CellTiter-Glo viability, 72 h; series mostly up to 46 µM
Method in brief: as §1

C33A = assay: Primary qHTS to identify gynecologic anti-cancer compounds using libraries of approved drugs and bioactive compounds (AID 1345084); conditions: Gynecologic cancer cell panel viability, ATPlite luminescence, 48 h; series mostly up to 57.5 µM; also: % is scaled to controls: 0 for no effect and ±100 for the full control effect; nearly all actives have a fitted effect of over 55% in size
Method in brief: (§2)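 ATP-based viability (ATPlite), 1,000 cells/well, 16 h pre-incubation, 48 h compound at 37 C, 5% CO2, 15 min RT before read.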

CAOV3 = assay: as above; conditions: Gynecologic cancer cell panel viability, ATPlite luminescence, 48 h; series mostly up to 57.5 µM
Method in brief: as §2

CASKI = assay: as above; conditions: Gynecologic cancer cell panel viability, ATPlite luminescence, 48 h; series mostly up to 57.5 µM
Method in brief: as §2

Es-2 = assay: as above; conditions: Gynecologic cancer cell panel viability, ATPlite luminescence, 48 h; series mostly up to 57.5 µM
Method in brief: as §2

HeLa = assay: as above; conditions: Gynecologic cancer cell panel viability, ATPlite luminescence, 48 h; series mostly up to 57.5 µM
Method in brief: as §2

Hek293T = assay: as above; conditions: Gynecologic cancer cell panel viability, ATPlite luminescence, 48 h, control line for the selectivity index; series mostly up to 57.5 µM
Method in brief: as §2

JEG-3 = assay: as above; conditions: Gynecologic cancer cell panel viability, ATPlite luminescence, 48 h; series mostly up to 57.5 µM
Method in brief: as §2

OV90 = assay: as above; conditions: Gynecologic cancer cell panel viability, ATPlite luminescence, 48 h; series mostly up to 57.5 µM
Method in brief: as §2

PA-1 = assay: as above; conditions: Gynecologic cancer cell panel viability, ATPlite luminescence, 48 h; series mostly up to 57.5 µM
Method in brief: as §2

Tov-21-G = assay: as above; conditions: Gynecologic cancer cell panel viability, ATPlite luminescence, 48 h; series mostly up to 57.5 µM
Method in brief: as §2

Tov112D = assay: as above; conditions: Gynecologic cancer cell panel viability, ATPlite luminescence, 48 h; series mostly up to 57.5 µM
Method in brief: as §2

[1] = Drug repurposing screens with cells derived from glioblastoma tumor samples (AID 1345199); conditions: GBM patient neurospheres viability, ATP luminescence, 48 h; also: nearly all actives have a fitted effect of over 40% in size; also: potency is read from the fitted curve at half-maximal effect; as to activity, negative = cell killing: % is scaled to controls: 0 for no effect and ±100 for the full control effect
Method in brief: (§3)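 Four patient lines of CD133+ GBM neurospheres were screened at several concentrations; hits were retested in those lines plus three slower-growing GBM lines, using 48-hour treatment and ATP-based viability.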

astro = assay: as above; conditions: viability, ATP luminescence, 48 h; series mostly up to 45.9 µM
Method in brief: as §3

SKOV3 = assay: Primary qHTS to identify gynecologic anti-cancer compounds using libraries of approved drugs and bioactive compounds (AID 1345084); conditions: Gynecologic cancer cell panel viability, ATPlite luminescence, 48 h; series mostly up to 57.5 µM; also: % is scaled to controls: 0 for no effect and ±100 for the full control effect; nearly all actives have a fitted effect of over 55% in size
Method in brief: as §2

[2] = target: Nuclear receptor subfamily 1 group I member 2 (Rattus norvegicus) (UniProt Q9R1A7); assay: qHTS assay for small molecule activators of the rat pregnane X receptor (rPXR) signaling pathway (AID 651751; call rule not given here; also: 0% is about no effect); conditions: rPXR reporter cells, luciferase (One-Glo), 24 h
[3] = at 45.9 µM (top of the series), tumour line B
[4] = at 46.1 µM (top of the series), tumour line C
[5] = at 45.9 µM (top of the series), tumour line D
[6] = at 46 µM (top of the series), tumour line A

Nuclear receptor subfamily 1 group I member 2 (Rattus norvegicus), sequence (Q9R1A7 whole entry, looked up): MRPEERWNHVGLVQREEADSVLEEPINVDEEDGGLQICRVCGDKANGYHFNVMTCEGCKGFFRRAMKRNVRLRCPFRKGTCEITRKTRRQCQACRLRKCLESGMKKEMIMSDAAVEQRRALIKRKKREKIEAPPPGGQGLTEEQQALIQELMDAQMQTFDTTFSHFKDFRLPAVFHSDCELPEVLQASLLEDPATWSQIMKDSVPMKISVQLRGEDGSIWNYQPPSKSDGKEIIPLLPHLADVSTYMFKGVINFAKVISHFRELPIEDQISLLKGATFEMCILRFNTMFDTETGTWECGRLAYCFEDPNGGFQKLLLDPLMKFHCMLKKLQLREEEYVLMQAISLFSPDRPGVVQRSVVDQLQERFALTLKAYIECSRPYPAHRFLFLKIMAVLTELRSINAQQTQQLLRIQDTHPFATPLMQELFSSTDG

CC(=O)Nc1ccc(OCCOCCOc2ccc(NC(C)=O)cc2)cc1
inactive: outcome (UISO) | outcome (WaGa) | outcome (C33A) | outcome (CAOV3) | outcome (CASKI) | outcome (Es-2) | outcome (HeLa) | outcome (Hek293T) | outcome (JEG-3) | Potency (OV90) | outcome (PA-1) | outcome (Tov-21-G) | outcome (Tov112D) | activity, negative = cell killing [1, 3] -5.83% | activity, negative = cell killing [1, 4] -16.3% | outcome (astro)

O=C(O)Cc1cn(-c2ccccc2)nc1-c1ccc(Cl)cc1
inactive: outcome (UISO) | outcome (WaGa) | outcome (C33A) | outcome (CAOV3) | outcome (CASKI) | outcome (Es-2) | outcome (HeLa) | outcome (Hek293T) | outcome (JEG-3) | Potency (OV90) | outcome (PA-1) | outcome (SKOV3) | outcome (Tov-21-G) | outcome (Tov112D) | activity, negative = cell killing [1, 3] -17.9% | activity, negative = cell killing [1, 5] -13.4% | activity, negative = cell killing [1, 4] -18.4% | outcome (astro)

CCOC(=O)[C@H](CCc1ccccc1)N[C@@H](C)C(=O)N1Cc2cc(OC)c(OC)cc2C[C@H]1C(=O)O
inactive: outcome (UISO) | outcome (WaGa) | outcome (C33A) | outcome (CAOV3) | outcome (CASKI) | outcome (Es-2) | outcome (HeLa) | outcome (Hek293T) | outcome (JEG-3) | Potency (OV90) | outcome (PA-1) | outcome (SKOV3) | outcome (Tov-21-G) | outcome (Tov112D) | activity, negative = cell killing [1, 3] -9.77% | activity, negative = cell killing [1, 5] -6.92% | activity, negative = cell killing [1, 4] -6.4% | outcome (astro)

CC1CCN(CCCC(=O)c2ccc(F)cc2)CC1
active: Potency ([1]; tumour line A) 10 µM
inactive: outcome (UISO) | outcome (WaGa) | outcome (C33A) | outcome (CAOV3) | outcome (CASKI) | outcome (Es-2) | outcome (HeLa) | outcome (Hek293T) | outcome (JEG-3) | Potency (OV90) | outcome (PA-1) | outcome (SKOV3) | outcome (Tov-21-G) | outcome (Tov112D) | activity, negative = cell killing [1, 3] -15.8% | outcome (astro)

Cc1ccc2c(c1)c1c3n2CCNC3CCC1 (stereo unspecified)
inactive: outcome (UISO) | outcome (WaGa) | outcome (C33A) | outcome (CAOV3) | outcome (CASKI) | outcome (Es-2) | outcome (HeLa) | outcome (Hek293T) | outcome (JEG-3) | Potency (OV90) | outcome (PA-1) | outcome (Tov-21-G) | outcome (Tov112D)

CCCOC(=O)c1ccc(N)cc1
active: Potency ([1]; tumour line C) 25.9 µM
inactive: outcome (UISO) | outcome (WaGa) | outcome (C33A) | outcome (CAOV3) | outcome (Es-2) | outcome (HeLa) | outcome (Hek293T) | outcome (JEG-3) | Potency (OV90) | outcome (PA-1) | outcome (SKOV3) | outcome (Tov-21-G) | outcome (Tov112D) | activity, negative = cell killing [1, 5] -16.4%

CCCCCCCCCCCCCCCCN
inactive: outcome (UISO) | outcome (WaGa) | outcome (C33A) | outcome (CAOV3) | outcome (CASKI) | outcome (Es-2) | outcome (HeLa) | outcome (JEG-3) | Potency (OV90) | outcome (PA-1) | outcome (SKOV3) | outcome (Tov-21-G) | outcome (Tov112D) | activity, negative = cell killing [1, 3] -8.19% | activity, negative = cell killing [1, 5] -19.2% | activity, negative = cell killing [1, 4] -20.5% | outcome (astro)

CC[C@H](C)[C@H](N)C(=O)O
inactive: outcome (UISO) | outcome (WaGa) | outcome (C33A) | outcome (CASKI) | outcome (Es-2) | outcome (HeLa) | outcome (Hek293T) | outcome (JEG-3) | Potency (OV90) | outcome (PA-1) | outcome (SKOV3) | outcome (Tov-21-G) | outcome (Tov112D) | activity, negative = cell killing [1, 3] -7% | activity, negative = cell killing [1, 5] 0.894% | activity, negative = cell killing [1, 4] 2.32% | outcome (astro)

C[C@@H]1CCC[C@H](C)N1
inactive: outcome (UISO) | outcome (WaGa) | outcome (C33A) | outcome (CASKI) | outcome (Es-2) | outcome (HeLa) | outcome (Hek293T) | outcome (JEG-3) | Potency (OV90) | outcome (PA-1) | outcome (SKOV3) | outcome (Tov-21-G) | outcome (Tov112D) | activity, negative = cell killing ([1]; at 20 µM (top of the series), tumour line C) -13.9% | activity, negative = cell killing ([1]; at 21.2 µM (top of the series), tumour line B) -3.64% | activity, negative = cell killing ([1]; at 21.2 µM (top of the series), tumour line D) -2.57% | activity, negative = cell killing ([1]; at 21.3 µM (top of the series), tumour line A) -18%

CC1CC(OC(=O)c2ccccc2O)CC(C)(C)C1 (stereo unspecified)
inactive: outcome (UISO) | outcome (WaGa) | outcome (C33A) | outcome (CASKI) | outcome (Es-2) | outcome (HeLa) | outcome (Hek293T) | outcome (JEG-3) | Potency (OV90) | outcome (PA-1) | outcome (SKOV3) | outcome (Tov-21-G) | outcome (Tov112D) | activity, negative = cell killing [1, 3] -18.3% | activity, negative = cell killing [1, 5] -10.1% | activity, negative = cell killing [1, 6] -28.9% | activity, negative = cell killing [1, 4] 1.33% | max response [2] 5.1%

Cc1ccsc1C(=CCCN1CCC[C@@H](C(=O)O)C1)c1sccc1C
inactive: outcome (UISO) | outcome (WaGa) | outcome (C33A) | outcome (CASKI) | outcome (Es-2) | outcome (HeLa) | outcome (Hek293T) | outcome (JEG-3) | Potency (OV90) | outcome (PA-1) | outcome (SKOV3) | outcome (Tov-21-G) | outcome (Tov112D) | activity, negative = cell killing [1, 3] -2.91% | activity, negative = cell killing [1, 5] -7.39% | activity, negative = cell killing [1, 4] 2.1% | outcome (astro)

C[N+](C)(C)CC[N+]1(C)Cc2c(Cl)c(Cl)c(Cl)c(Cl)c2C1
inactive: outcome (UISO) | outcome (WaGa) | outcome (C33A) | outcome (CASKI) | outcome (Es-2) | outcome (HeLa) | outcome (Hek293T) | outcome (JEG-3) | Potency (OV90) | outcome (PA-1) | outcome (SKOV3) | outcome (Tov-21-G) | outcome (Tov112D) | activity, negative = cell killing [1, 3] -5.4% | activity, negative = cell killing [1, 5] -17.9% | activity, negative = cell killing [1, 4] -19.9% | outcome (astro)

CNCc1ccccc1
inactive: outcome (UISO) | outcome (WaGa) | outcome (C33A) | outcome (CASKI) | outcome (Es-2) | outcome (HeLa) | outcome (Hek293T) | outcome (PA-1) | outcome (SKOV3) | outcome (Tov-21-G) | outcome (Tov112D) | activity, negative = cell killing [1, 3] -13% | activity, negative = cell killing [1, 5] -15.9% | activity, negative = cell killing [1, 6] -19.4% | activity, negative = cell killing [1, 4] -9.99%

COC(=O)c1cccnc1
inactive: outcome (UISO) | outcome (WaGa) | outcome (C33A) | outcome (CASKI) | outcome (Es-2) | outcome (HeLa) | outcome (Hek293T) | outcome (JEG-3) | Potency (OV90) | outcome (PA-1) | outcome (Tov-21-G) | outcome (Tov112D) | activity, negative = cell killing [1, 3] -7.13% | activity, negative = cell killing [1, 5] -4.81% | activity, negative = cell killing [1, 6] -28.2% | activity, negative = cell killing [1, 4] 40.1%

From PubChem BioAssay (NCATS)
